# Screens from PubChem.
# In the library only some 2.8% were active in any assay of this set; here they are far more common.
# HIF-2a inh: HIF-2a reporter inhibitors, primary screen, luminescence, 786-0 RCC cells. AID 624352, 2012. 786-0 RCC cells HIF-2a reporter, luciferase luminescence, overnight. inhibition, % at 18.8 µM. 0.72% of 360,000 active;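 active = inhibition of the luminescence signal of 40% or more relative to plate controls, in a single-dose primary screen at 18.75 µM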
# Shn3 inh set2: reduction of Shn3 3'UTR firefly luciferase signal, primary screen, Schnurri-3 inhibitor project, cell-based, Clone20 osteoblasts, set 2. Clone20 osteoblast Shn3 3'UTR firefly luciferase, 24 h. inhibition, % at 12.5 µM. 0.52% of 360,000 active. AID 588674, 2011;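 active = mean inhibition of at least 75% with every replicate also reaching 75%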;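 note: 0% = median of neutral control wells and 100% = pilot-screen positive control compound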
# TRPM1 prom inh: inhibitors of MITF-dependent TRPM1 promoter reporter, primary screen, cell-based, SK-MEL-5, single point, luciferase. SK-MEL-5 TRPM1 promoter luciferase, 24 h. inhibition, % at 12.5 µM. 0.83% of 330,000 active. AID 488899, 2010;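 active = mean inhibition across replicates of 60% or more, whatever share of single replicates reaches that level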
# KKLEB cytotox: cytotoxicity in KKLEB CF airway cells, primary screen, cytotoxicity control for CF NF-kB inhibitor project, cell-based, uHTS, fluorescence assay plates | AID 602141, 2011 | activity change (cytotoxicity), % at 5 µM | KKLEB CF airway cells viability, ATPlite luminescence, overnight; stronger effect = lower value; cells stimulated with P. aeruginosa culture filtrate | 0.36% of 360,000 active;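 active = corrected activity change at or below -50% at 5 µM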
# Peg3 promoter: Peg3 promoter-driven luciferase inhibitors, primary screen, cell-based, HeLa, luciferase luminescence; HeLa PEG-Prom luciferase reporter, overnight; inhibition, % at 20 µM; 1.7% of 360,000 active; AID 588405, 2011;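 active = inhibition of at least 50% at 20 µM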
# CF NFkB block: inhibitors of PAF-induced NF-kB signaling, primary screen, cell-based, GFP fluorescence, uHTS | KKLEB NF-kB-GFP reporter, GFP fluorescence overnight | inhibition, % at 5 µM | 0.86% of 360,000 active | AID 588850, 2011;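 active = at least 50% inhibition at 5 µM, scaled per plate between neutral and stimulator controls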;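 note: PAF is a Pseudomonas aeruginosa culture filtrate used as stimulus; plate controls were PAF-stimulated DMSO wells for no effect and unstimulated DMSO wells for full effect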
# The depositor's hits bear a star; ? = inconclusive; · = no result shown.
SMILES,HIF-2a inh,Shn3 inh set2,TRPM1 prom inh,KKLEB cytotox,Peg3 promoter,CF NFkB block
COc1cc2ccccc2cc1C(=O)Nc1ccc(N2CCN(C(=O)C(C)C)CC2)cc1,-13,78,17,6,77*,-30
CN(Cc1ccccc1)C(=O)c1ccc2sc([C@H]3C[C@H](O)[C@@H](CO)O3)nc2c1,-10,5,·,-3,4,-6
Cc1ccc(C(=O)/C=C/Nc2ccccc2C(N)=O)cc1,-8,-10,-1,-56*,-17,-18
CC(=O)Oc1cccc(N2C(=O)c3cccc4c([N+](=O)[O-])ccc(c34)C2=O)c1,26,-11,23,-8,29,35
COc1ccc(-c2oc3ncnc(NCCCN(C)C)c3c2-c2ccc(OC)cc2)cc1,33,17,21,-20,104*,21
CCC1(C)Cc2c(sc3nnn(CC(=O)Nc4cccc5ccccc45)c(=O)c23)CO1 (stereo not drawn),9,12,1,5,56*,-16
Cc1ccc(S(=O)(=O)N2CCC(=O)N([C@H](COC(=O)Nc3ccccc3)Cc3ccccc3)CC2)cc1,-3,·,·,·,·,·
CCc1nc2ccc(C(=O)NCCCN(C)C)cn2c1N(C)CCCc1ccccc1,0,-19,·,-10,53*,8
Fc1cccc(Cc2c(-c3cccc(Cl)c3)nc3ccc(Cl)cn23)c1,-191,-18,·,-11,-139,7
CCOC(=O)c1c(CSC(=N)N)n(-c2ccc(C)cc2)c2cc(Br)c(OC(C)=O)cc12,13,-20,?,7,54*,12
COc1cccc(-c2coc3c(C)c4oc(=O)c(CCC(=O)O)c(C)c4cc23)c1,15,-19,-10,0,3,-35
Cc1ccc2c(c1)c1c3n2CCN(C(=O)CCl)C3CCC1 (stereo not drawn),-25,-12,20,-26,56*,20
O=C(Nc1ccc2nc3n(c(=O)c2c1)CCCC3)c1ccccc1F,-154,-41,-38,3,-120,-5
O=C(Nc1ccc(F)cc1)NC1(C(=O)NCc2ccco2)CCCCC1,14,-9,-12,-79*,4,-17
CN(c1ccc(Br)cc1)S(=O)(=O)c1ccc2[nH]cc(C(=O)NCCN3CCOCC3)c(=O)c2c1,9,-21,-6,-4,-2,5
CC1(C)OC(=O)C=C[C@]2(C)[C@H]3CC[C@@]4(C)[C@H](c5ccoc5)OC(=O)[C@H]5O[C@]54[C@]3(C)C(=O)C[C@@H]12,11,-2,10,9,2,-13
COc1ccc([N+](=O)[O-])cc1COc1ccc2c(-c3ccccc3)cc(=O)oc2c1,17,2,-8,-52*,16,67*
COc1cc2c(cc1OC)C(=O)C(Br)CC2 (stereo not drawn),8,35,·,-16,65*,70*
Cc1cccc(N2C(=O)CC(Sc3nc(-c4ccccc4)c4cc(Cl)ccc4n3)C2=O)c1 (stereo not drawn),18,14,-5,1,14,5
Nc1nc2ccccc2n1/N=C/c1ccc([N+](=O)[O-])s1,-44,29,66*,-1,26,-4
CCN(CC)CCNC(=O)CCc1c(C)nc2c(c(C)nn2-c2ccc(C)c(C)c2)c1C,1,-5,42,-6,82*,8
Cc1ccc(NC(=O)/C(=C/c2cccc([N+](=O)[O-])c2)NC(=O)C2CCCCC2)c(C)c1,12,43,4,-2,59*,-10
C[C@@H]1CN([C@@H](C)CO)S(=O)(=O)c2ccc(Br)cc2O[C@H]1CN(C)C(=O)Nc1ccc(C(F)(F)F)cc1,-13,10,·,-25,53*,-13
O=C(N/N=C/c1ccccn1)c1cccc([N+](=O)[O-])c1,1,-5,8,-1,9,-2
COCC(=O)N1CCC(Oc2ccc(C(=O)N(C)CCCC3CCCC3)cc2)CC1,2,26,16,10,19,10
O=C1c2ccccc2C(=O)c2c(Nc3ccc(CCO)cc3)ccc(O)c21,-30,11,15,-27,-22,27
CCCCC[C@H]1CN(CCCC)C(=O)[C@@H]1CC(=O)NCc1ccccc1,-3,3,3,13,7,-10
CCN1C(=O)[C@H]2[C@@H](c3ccc(-c4ccc(OC)cc4)cc3)N3CCC[C@@]3(C(=O)OC)[C@H]2C1=O,-3,90*,-18,8,-10,-6
